# Screening results (PubChem BioAssay)
# In the library only some 2.5% were active in any assay of this set; here they are far more common.
# Cruzain noTriton = qHTS Assay for Promiscuous and Specific Inhibitors of Cruzain (without detergent). purified cruzain, Z-FR-AMC fluorescence, no detergent. Potency, µM, without a hit: max response, negative = inhibition, hits mostly inhibitors. actives 2.3% (n = 200,000);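 further: plate controls were enzyme without inhibitor for no effect and buffer without enzyme for full effect; nearly all actives have a fitted effect of over 40% in size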
# Target sequence (P25779 123-467 limits assumed): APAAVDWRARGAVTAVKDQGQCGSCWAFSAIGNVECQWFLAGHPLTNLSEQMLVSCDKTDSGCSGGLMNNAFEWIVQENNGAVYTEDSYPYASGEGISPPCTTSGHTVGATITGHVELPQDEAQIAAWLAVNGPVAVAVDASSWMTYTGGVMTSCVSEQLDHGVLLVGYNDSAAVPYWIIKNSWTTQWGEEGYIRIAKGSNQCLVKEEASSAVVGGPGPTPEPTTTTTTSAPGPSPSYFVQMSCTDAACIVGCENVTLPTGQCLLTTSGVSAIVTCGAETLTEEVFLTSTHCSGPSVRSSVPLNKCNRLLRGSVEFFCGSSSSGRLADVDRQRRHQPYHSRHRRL
#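 Detergent-free condition (0.00005% Triton X-100) in acetate buffer pH 5.5 with DTT. 1.5 nM enzyme and compound were pre-mixed 15 min, then 2 uM Z-FR-AMC substrate added; reaction progress from fluorescence change between first and third reads (60 s).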
# Cruzain inh Det = qHTS Assay for Promiscuous and Specific Inhibitors of Cruzain (with detergent). Cruzipain (Trypanosoma cruzi), P25779. purified cruzain, Z-FR-AMC fluorescence, 0.01% Triton. Potency, µM, inactives show max response, negative = inhibition, most hits filed as inhibitors. actives 0.43% (n = 200,000). AID 1478, 2009;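 further: plate controls were neutral wells for no effect and buffer without enzyme for full effect; nearly all actives have a fitted effect of over 40% in size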
#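 Compounds were screened in titration against cruzain (1.5 nM) with 0.01% Triton X-100 to counter colloidal aggregation. Activity was the AMC fluorescence increase over 60 s after adding 2 uM Z-FR-AMC at pH 5.5.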
# An asterisk follows results filed as active; ? = inconclusive. The call rests on the fitted dose curve; in most records, active means well fitted curve in the direction sought with a large enough effect; inconclusive means small, poorly fitted or top-dose-only effect, or another doubt; inactive means no such curve, though single readings can be large; an effect the other way counts as inactive or inconclusive. Potency means the concentration at half of the fitted maximal effect.
SMILES,Cruzain noTriton,Cruzain inh Det
Cc1nc2c(c(C)nn2C(C)(C)C)c(C)c1CCC(=O)Nc1ccc(F)cc1,9%,-3%
CCn1cc(C(=O)NCc2ccccc2Cl)c(=O)c2cc(S(=O)(=O)N3CCc4ccccc4C3)ccc21,13µM*,-3%
Cc1nc(NC(=O)CC(C)C)sc1-c1csc(Nc2ccc(Cl)cc2Cl)n1,16µM*,-1%
O=C(CSc1nnc(COc2cccc3ccccc23)o1)N1c2ccccc2CCc2ccccc21,13µM*,10%
CC(=O)OCCCNc1cc(SCc2ccco2)c2nonc2c1[N+](=O)[O-],-17%,-21%
Cc1ccc(-c2nnn(CC(=O)NCCC3=CCCCC3)n2)cc1,?,8%
c1ccc2c(c1)CCN2CCN1CCc2ccccc21,10µM*,6%
Cc1cccc(OCCCn2c(CCNC(=O)C(C)C)nc3ccccc32)c1,16%,-2%
COCCNc1ccnc(-c2ccccc2C(F)(F)F)n1,13%,11%
CCCCC(CC)COC(=O)COc1ccc(Cl)cc1Cl (centres undefined),4%,1%
CC1=C(C(=O)Nc2ccccc2)C(c2ccco2)C(C#N)=C(SCc2ccccc2)N1 (centres undefined),20µM*,-5%
O=C(CN1C(=O)c2ccccc2C1=O)OC(C(=O)c1ccc(Cl)cc1)c1ccccc1 (centres undefined),32µM*,2%
CCN(c1ccccc1)c1cc(C)nc2nc(C)nn12,3%,-4%
Cc1cccc(C)c1OC(=O)CSc1nnc(CNC(=O)c2ccccc2)o1,?,-4%
COc1ccc(NC(=O)CSc2nc3c(oc4ccccc43)c(=O)n2-c2ccc(C)c(C)c2)cc1,?,-1%
Cc1ccc(O)c(C(=O)c2cnc3c(c2)CN(CCC(C)C)C(=O)N3)c1,10µM*,-2%
COc1ccc(/C=C2/C(=O)N(c3nc4ccccc4s3)N=C2CSc2ccc(Cl)cc2)cc1,3.2µM*,-8%
CCc1ccc(NC(=O)CSc2nc(=O)n(Cc3cccnc3)c3c2CCC3)cc1,22%,-2%
Cc1cccc(C)c1Nc1sc(C(=O)c2ccccc2)c(N)c1C(=O)Nc1ccc(F)cc1,?,-3%
O=S(=O)(c1ccc(F)cc1)c1nc(-c2ccco2)oc1Nc1ccc(F)cc1,?,-7%
CCOc1ccc(OCC)c(NC(=O)c2ccc(-c3ccccc3)s2)c1,-5%,-5%
CCOc1ccc(N(C)C(=O)C2CCN(S(=O)(=O)c3c(C)noc3/C=C/c3ccc(C)cc3)CC2)cc1,-3%,1%
COCCn1c(=O)cnc2cnc(Nc3ccccc3)nc21,-9%,-7%
Cc1cc(C(=O)OCC(=O)NC(C)(C)C)c2ccccc2n1,-1%,2%
Cc1cc(=O)oc2cc(OCc3ccc(C(=O)N4CCN(c5ccc([N+](=O)[O-])cc5)CC4)cc3)ccc12,13µM*,-5%
SMILES,Cruzain noTriton,Cruzain inh Det
CCOC(=O)c1c(NC(=S)Nc2ccc(Cl)cc2)sc(C)c1C,4µM*,-4%
COc1ccc(CNC(=O)C2CCCN(S(=O)(=O)c3ccc4c(ccn4C)c3)C2)c(OC)c1 (centres undefined),-10%,-3%
Cc1ccccc1OCC(=O)N/N=C/c1ccc2c(c1)OCCO2,-14%,-5%
Cc1sc2ncnc(SCC(=O)c3ccc(Cl)s3)c2c1C,10µM*,-2%
CCC(C(=O)Nc1ccc(C(C)C)cc1)n1nc(C)n2c(cc3cc(C)ccc32)c1=O (centres undefined),?,-6%
CCOc1cc(C2Nc3cccc4cccc(c34)N2)ccc1O,16µM*,-2%
CCCCc1nn2c(=O)cc(COC(=O)c3cccs3)nc2s1,4%,-2%
CCOC(=O)c1c(-c2ccc(C)cc2)csc1NC(=S)NC(=O)c1ccccc1,25µM*,1%
Cc1cc([N+](=O)[O-])cc(C)c1OCC(=O)N/N=C/c1ccc(OC(=O)c2ccccc2Br)cc1,10µM*,-4%
COc1cccc2cc(C(=O)N3CCc4ccccc43)c(=O)oc12,4%,4%
CC(C)CNC(=O)Nc1cc(C(=O)NCc2ccc(C(C)C)cc2)ccc1N1CCCC1,9%,-7%
CCOc1cccc(CC(=O)N2CCc3c([nH]c4ccccc34)C2c2ccc(C)cc2)c1OCC (centres undefined),?,2%
COc1ccc(N2CC(NC(=O)Cc3cccs3)CC2=O)cc1OC (centres undefined),-1%,-1%
COc1ccc(-n2c(C)c([N+](=O)[O-])c3ccc(O)c(CN(C)C)c32)cc1,25µM*,-21%
Cc1cc(/C=C(\C#N)C(=O)Nc2ccc(Cl)cc2)c(C)n1-c1ccc(N2CCOCC2)c([N+](=O)[O-])c1,7.9µM*,-6%
Cc1ccccc1OCC(=O)NC(=S)Nc1ccc2c3c(cccc13)CC2,7.9µM*,-1%
COC(=O)c1sccc1NC(=O)/C=C\c1ccc(Cl)cc1Cl,3.2µM*,3%
O=C(c1ccc(F)cc1)c1cn(Cc2ccccc2)c2cc3c(cc2c1=O)OCO3,-8%,-3%
COc1ccc(NC(=O)/C(C#N)=C/c2ccc(OCc3ccccc3F)cc2)cc1,4µM*,-1%
c1ccc(CN=C2NN=C(c3cc4ccccc4o3)CS2)cc1,?,-16%
COc1ccc(-c2nc(C)sc2CC(=O)O)cc1,10%,4%
COc1cc(NC(=O)CC2C(=O)N(c3ccc(Cl)cc3)C(=O)N2Cc2cccs2)cc(OC)c1 (centres undefined),-9%,-8%
CCOC(=O)c1ccc(NC(=O)Nc2cc3c(cc2N2CCCC2)n(C)c(=O)n3C)cc1,?,-8%
O=C(CS(=O)(=O)c1nc(-c2ccc(Cl)cc2)cn1-c1ccccc1)Nc1ccc(F)cc1F,25µM*,-22%
COc1ccc(OC)c(CNc2ncnc3onc(-c4ccc(Cl)cc4)c23)c1,-5%,-2%
SMILES,Cruzain noTriton,Cruzain inh Det
CCOc1ccccc1NC(=O)c1c(NC(=O)c2ccccc2C)sc2c1CCC(C)C2 (centres undefined),1%,-1%
CCOc1ccc(/C=C(\C#N)c2nc(-c3cc4ccccc4oc3=O)cs2)c(OCC)c1,4%,0%
CCN1CCc2nc(NC(=O)CC(c3ccccc3)c3ccccc3)sc2C1,32µM*,0%
CCOC(=O)c1c(-c2ccccc2)csc1NC(=O)c1cc2ccccc2oc1=O,16µM*,-3%
CC1=Nc2cc(C(=O)NCc3ccco3)ccc2Sc2ccc(C)cc21,-8%,-10%
Cc1ccc2ncc(C(=O)NC(C)c3ccccc3)c(=O)n2c1 (centres undefined),-2%,-1%
